Most compounds without a hit are left out; they make up all but 28% or so of the library.
Mac1 fbg inh: CD11b/CD18-fibrinogen binding inhibition. K562 CD11b/CD18 adhesion to fibrinogen, ATPlite luminescence; Mn2+ added to activate the integrin. inhibition, % at 10 µM. P05107+P11215. hit rate 0.54% among 93,000. AID 1497;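 active means primary inhibition of 50% or more at 10 µM, then 40% or more on retest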
Target sequence (P05107 whole entry, looked up, other chains not shown): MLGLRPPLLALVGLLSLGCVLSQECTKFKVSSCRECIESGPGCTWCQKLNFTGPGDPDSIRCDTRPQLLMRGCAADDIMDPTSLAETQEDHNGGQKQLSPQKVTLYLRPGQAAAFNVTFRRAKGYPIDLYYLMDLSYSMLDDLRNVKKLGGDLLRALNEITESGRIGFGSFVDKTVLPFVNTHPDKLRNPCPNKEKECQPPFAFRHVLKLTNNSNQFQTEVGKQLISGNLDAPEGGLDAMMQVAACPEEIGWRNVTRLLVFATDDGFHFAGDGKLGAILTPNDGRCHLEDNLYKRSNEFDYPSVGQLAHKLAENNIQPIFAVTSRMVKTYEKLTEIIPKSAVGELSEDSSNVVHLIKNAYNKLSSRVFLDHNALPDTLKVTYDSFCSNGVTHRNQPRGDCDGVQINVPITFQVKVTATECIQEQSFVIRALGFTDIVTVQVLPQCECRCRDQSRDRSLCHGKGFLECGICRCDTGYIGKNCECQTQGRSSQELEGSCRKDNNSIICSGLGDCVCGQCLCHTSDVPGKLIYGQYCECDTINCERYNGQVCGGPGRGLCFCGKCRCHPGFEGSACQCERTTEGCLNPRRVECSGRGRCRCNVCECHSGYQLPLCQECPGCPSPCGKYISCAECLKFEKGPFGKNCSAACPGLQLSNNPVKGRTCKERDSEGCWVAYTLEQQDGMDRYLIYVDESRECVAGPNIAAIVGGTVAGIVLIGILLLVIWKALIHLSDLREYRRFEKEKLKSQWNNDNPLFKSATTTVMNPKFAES
CYP2C9 act: increases human cytochrome P450 2C9 activity; AID 1024; P11712; hit rate 1.4% among 96,000; activation factor at 5 µM; recombinant CYP2C9, luciferin-H conversion, luminescence; stronger effect = higher value; factor 1 = untreated enzyme, 0 = blocked;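 active means activation factor of 2 or more for CYP2C9 at a 5 µM dose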;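 further: 0 = sulfaphenazole-blocked wells and 1 = vehicle-only wells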
CYP2C19 inhib: blocks human cytochrome P450 2C19 | CYP2C19 Supersomes, luciferin-H EGE luminescence, 30 min | P33261 | hit rate 21% among 96,000 | inhibition, % at 5 µM | AID 778;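 active means CYP2C19 inhibition above a set limit at 5 µM in the primary screen, cut at about 50% in these data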;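 further: plate controls were negative control wells for no effect and 2.5 mM tranylcypromine positive control for full effect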
CD11b adhes enh: CD11b/CD18-fibrinogen binding enhancement; activation, % at 10 µM; K562 CD11b/CD18 adhesion to fibrinogen, ATPlite luminescence; AID 1499; hit rate 0.07% among 93,000; P05107+P11215;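 active means 10 µM primary screen giving 50% or more activity, confirmed by 40% or more on retest at that dose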
CYP2C19 act: activators of human cytochrome P450 2C19; 96,000 tested, under 10 active; AID 1025; P33261; activation factor at 5 µM; recombinant CYP2C19, luciferin-H EGE luminescence; stronger effect = higher value; 0 = fully inhibited enzyme, 1 = untreated enzyme;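 active means activation factor of at least 2 at 5 µM in the primary screen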;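 further: 0 = wells with 2.5 mM tranylcypromine and 1 = vehicle-only wells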
CYP2C9 inh: inhibitors of human CYP2C9 | CYP2C9 Supersomes, luciferin-H conversion, luminescence | inhibition, % at 5 µM | hit rate 20% among 96,000;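 active means blocking of liver enzyme CYP2C9 beyond about 50% at 5 µM, limit read from the data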
* marks the source's active call; other numbers are inactive results; nt = no result shown.

SMILES	Mac1 fbg inh	CYP2C9 act	CYP2C19 inhib	CD11b adhes enh	CYP2C19 act	CYP2C9 inh
COC(=O)c1cccc(N(C(=O)c2cnccn2)C(C(=O)NC2CCCCC2)c2cn(C)nc2C)c1 (configuration not stated)	21	1.1	3	2	1	-8
COc1ccc(C2N(C(=O)CN3CCOCC3)CCN2S(=O)(=O)c2ccccc2)cc1 (configuration not stated)	-4	0.8	7	-3	0.9	15
O=C1C2C3C=CC(CO)(O3)C2C(=O)N1c1ccccc1-c1ccccc1 (configuration not stated)	-5	0.9	19	1	0.8	11
CSc1nc2ccc(NC(=O)c3cc4ccccc4o3)cc2s1	-9	nt	nt	-2	nt	nt
CCn1c(C(=O)NCc2ccccn2)cc2sccc21	-4	0.7	66*	0	0.3	27
Cc1c(C(=O)O)[nH]c2c1C(=O)CC(c1ccc(Cl)cc1)C2 (configuration not stated)	-7	1	5	2	0.9	2
C=CCn1c(C)cc(C(=O)CN2C(=O)NC3(CCCc4ccccc43)C2=O)c1C (configuration not stated)	10	0.2	44	6	0.6	82*
Cc1noc(C)c1CSc1nnc(-c2ccncc2)n1-c1cccc(Cl)c1C	-13	0.1	100*	2	0	94*
COc1ccc(C(=O)/C=C/c2ccccc2C(F)(F)F)cc1	-12	1.9	15	6	0.9	-90
COc1ccc(-n2c(C)cc(C(=O)Cn3nnc4ccccc4c3=O)c2C)cc1	0	0.2	60*	3	0.4	83*
c1ccc(C2CC(c3ccccc3)n3ncnc3N2)cc1 (configuration not stated)	-6	0.5	93*	-2	0.1	45
O=C(Nc1cccc(-c2cn3ccccc3n2)c1)c1cc2ccccc2oc1=O	14	0.6	39	50	0.6	42
Brc1ccc(-n2cccc2/C=N/n2cnnc2)cc1	-4	0.5	74*	0	0.3	53*
Cc1ccc(OCCNS(=O)(=O)c2ccc(N3CCCC3=O)cc2)cc1C	nt	0.6	30	nt	0.7	40
COc1cccc(N2CCCn3c2nc2c3c(=O)n(CCN3CCOCC3)c(=O)n2C)c1	-5	1.1	1	-4	1	-11
Cc1ccc(NC(=S)NC(=O)c2c(-c3ccccc3Cl)noc2C)cc1	-5	0.7	35	0	0.7	29
CCOC(=O)Nc1cccc(Nc2ccccc2)c1	-18	0.2	79*	2	0.2	75*
CCNC(=O)/C=C1\NC(C)(C)Cc2c1ccc1ccccc21	5	0.1	83*	-1	0.2	90*
O=C(Cc1ccc(Cl)cc1)Nc1ccc(-c2cc3ccccc3oc2=O)c(Cl)c1	17	nt	nt	40	nt	nt
C=CCn1c(SCC(=O)Nc2ccc3c(c2)OCO3)nnc1-c1ccccc1OC	-8	0.1	83*	1	0.2	89*
COc1ccc(C)cc1NS(=O)(=O)c1cn(C)c(=O)n(C)c1=O	-13	1.1	37	0	0.6	-9
COc1ccc(OC)c(Nc2nc(-c3sc(C)nc3C)cs2)c1	5	0.2	85*	1	0.1	80*
CCCCCOC(=O)Cn1c(N2CCCCCC2)nc2c1c(=O)[nH]c(=O)n2C	4	0.9	20	-2	0.8	9
CCOCC(=O)Nc1nc2ccc(OCC)cc2s1	-22	0.7	52*	-3	0.5	32
COCCN(CC(=O)NCc1ccccc1)C(=O)CCC(=O)Nc1ccccn1	-12	1	0	1	1	-5
SMILES	Mac1 fbg inh	CYP2C9 act	CYP2C19 inhib	CD11b adhes enh	CYP2C19 act	CYP2C9 inh
O=C(N/N=C/c1ccc(O)cc1)c1csc2c1CCCC2	3	nt	nt	-1	nt	nt
COCn1c(-c2ccc(OC)c(OC)c2)nc2ccccc21	-6	0.9	18	-1	0.8	5
FC(F)(F)c1cccc(Cn2nnnc2-c2cc(Cl)cc(Cl)c2)c1	nt	0.4	89*	nt	0.1	62*
CCOC(=O)C1=C(C)N(C)C(C)=C(C(=O)OCC)C1c1ccncc1	7	0	97*	0	0	100*
COc1ccc(C(=O)C(CN2CCCC2)c2ccccc2)cc1 (configuration not stated)	0	0.8	17	3	0.8	18
CO/N=C/NC(=O)c1c(OC)ccnc1Oc1cccc(C(F)(F)F)c1	-12	0.9	58*	-1	0.4	9

Bioassay records (PubChem BioAssay)
